# Laboratory results reported in PubChem BioAssay (NCATS).
# Unmarked numbers belong to inactive results. Results filed as inconclusive are left out. Entries that show only a call come without a potency. Calls of active or inactive are those of the source. Unless noted, calls follow the shape of the dose curve; as a rule, active = well fitted curve in the direction sought with a large enough effect; inconclusive = small, poorly fitted or top-dose-only effect, or another doubt; inactive = no such curve, though single readings can be large; an effect the other way counts as inactive or inconclusive.
# Tests used:
# [1] = target: Cytochrome P450 3A4 (Homo sapiens) (UniProt P08684); experiment: qHTS Assay for Activators of Cytochrome P450 3A4 (AID 885); settings: recombinant CYP3A4, Luciferin-PPXE luminescence, 60 min; series mostly up to 57.1 µM; also: nearly all actives have a fitted effect of over 65% in size
# Procedure, shortened: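 CYP3A4 activity: Luciferin-PPXE O-dealkylation, 25uM substrate, 200mM KPO4, RT throughout. Read-out is luciferase luminescence; higher values reflect activation.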
# [2] = Confirmation and Secondary Assay for Modulators of Hemoglobin Beta Chain Splicing at IVS2 654 locus (AID 910); settings: HeLa EGFP-654 splicing reporter, GFP fluorescence, 48 h; series mostly up to 46.1 µM;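 also: per-well total GFP intensity by laser scanning cytometry after 2-day treatment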;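 also: potency is read from the fitted curve at half-maximal effect; potency of activators that raise GFP signal by restoring correct splicing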
# Procedure, shortened: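 HeLa cells stably carrying EGFP interrupted by mutant beta-globin IVS2-654 intron (CMV-driven) were treated with compound for 2 days at 37C; corrected splicing was scored as total peak GFP intensity per well (488 nm excitation, 500-520 nm emission).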
# [3] = Confirmation and Secondary Assay for Modulators of Hemoglobin Beta Chain Splicing at IVS2 705 locus (AID 930); settings: HeLa EGFP-705 splicing reporter, GFP fluorescence, 48 h; series mostly up to 46.1 µM;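 also: GFP fluorescence per well restored by corrected splicing of the IVS2-705 intron in EGFP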; also: potency is read from the fitted curve at half-maximal effect;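 as to activation: HeLa cells stably expressing the EGFP-705 splicing reporter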
# Procedure, shortened: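 Fluorescence gain (488 nm laser, 500-520 nm PMT) reflects restored correct splicing of a mutant IVS2-705 intron inside EGFP in stably transfected HeLa cells after 2-day compound treatment.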
# [4] = target: Cytochrome P450 3A4 (Homo sapiens) (UniProt P08684); experiment: qHTS Assay for Inhibitors and Substrates of Cytochrome P450 3A4 (AID 884); settings: recombinant CYP3A4, Luciferin-PPXE luminescence; series mostly up to 57.1 µM; also: nearly all actives have a fitted effect of over 50% in size
# Procedure, shortened: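 Luminescent readout of luciferin produced by CYP3A4 (20 nM) dealkylation of Luciferin-PPXE, 25 uM (its KM). NADPH-driven reaction ran 60 min at RT after 10 min compound preincubation; data scaled to 57 uM ketoconazole as 100% inhibition.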
# [5] = target: Cytochrome P450 2D6 (Homo sapiens) (UniProt P10635); experiment: qHTS Assay for Inhibitors and Substrates of Cytochrome P450 2D6 (AID 891); settings: recombinant CYP2D6, luciferin-ME EGE luminescence; series mostly up to 57.1 µM; also: potency is read from the fitted curve at half-maximal effect; nearly all actives have a fitted effect of over 60% in size
# Procedure, shortened: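 Luminescent read-out of luciferin formed by 5 nM human CYP2D6 demethylating 30 uM Luciferin-ME EGE (Km level) over 60 min at room temperature after NADPH regeneration addition. Data normalized to full inhibition by 1.43 uM quinidine.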
# [6] = target: Cytochrome P450 2C19 (Homo sapiens) (UniProt P33261); experiment: qHTS Assay for Inhibitors and Substrates of Cytochrome P450 2C19 (AID 899); settings: recombinant CYP2C19, luciferin-H EGE luminescence; series mostly up to 57.1 µM; also: nearly all actives have a fitted effect of over 60% in size; also: potency is read from the fitted curve at half-maximal effect
# Procedure, shortened: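 In 50mM KPO4, the reaction held 5nM enzyme and KM-level (10uM) Luciferin-H EGE; it ran 60 min at 37C after NADPH regeneration and a 10 min compound preincubation. Luminescence values were scaled to 57uM ketoconazole as complete inhibition.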
# [7] = qHTS Assay for Identification of Small Molecule Agonists for Hypoxia Response Element Signaling Pathway (AID 914; active = well fitted activation curve with a large enough effect in the signal ratio, with a control signal flat, not every such curve was filed as active; the % refers to the signal ratio); settings: ME-180 (cervical carcinoma) HRE-bla reporter, beta-lactamase ratio, CoCl2, 17 h; active compounds read high
# Procedure, shortened: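 A beta-lactamase reporter under hypoxia response element control in ME-180 cells served as the system. Compound titrations plus EC50 CoCl2 ran 17 h at 37 degrees Celsius; AC50 values were fitted from %Activity.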
# Sequence of Cytochrome P450 3A4 (Homo sapiens) (P08684 whole entry, looked up): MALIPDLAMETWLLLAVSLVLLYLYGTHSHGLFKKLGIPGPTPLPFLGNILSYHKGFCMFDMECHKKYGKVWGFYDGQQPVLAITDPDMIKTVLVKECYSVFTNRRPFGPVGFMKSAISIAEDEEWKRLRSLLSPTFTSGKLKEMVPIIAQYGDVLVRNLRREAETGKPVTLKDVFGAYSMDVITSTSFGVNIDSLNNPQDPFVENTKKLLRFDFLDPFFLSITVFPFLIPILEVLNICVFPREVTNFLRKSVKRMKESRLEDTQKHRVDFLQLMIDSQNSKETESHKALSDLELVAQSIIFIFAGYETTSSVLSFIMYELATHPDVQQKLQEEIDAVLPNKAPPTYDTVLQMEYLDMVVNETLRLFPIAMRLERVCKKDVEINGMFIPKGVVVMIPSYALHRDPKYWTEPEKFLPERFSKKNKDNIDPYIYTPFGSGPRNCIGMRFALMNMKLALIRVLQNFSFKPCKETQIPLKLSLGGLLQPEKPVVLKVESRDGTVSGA
# Sequence of Cytochrome P450 2C19 (Homo sapiens) (P33261 whole entry, looked up): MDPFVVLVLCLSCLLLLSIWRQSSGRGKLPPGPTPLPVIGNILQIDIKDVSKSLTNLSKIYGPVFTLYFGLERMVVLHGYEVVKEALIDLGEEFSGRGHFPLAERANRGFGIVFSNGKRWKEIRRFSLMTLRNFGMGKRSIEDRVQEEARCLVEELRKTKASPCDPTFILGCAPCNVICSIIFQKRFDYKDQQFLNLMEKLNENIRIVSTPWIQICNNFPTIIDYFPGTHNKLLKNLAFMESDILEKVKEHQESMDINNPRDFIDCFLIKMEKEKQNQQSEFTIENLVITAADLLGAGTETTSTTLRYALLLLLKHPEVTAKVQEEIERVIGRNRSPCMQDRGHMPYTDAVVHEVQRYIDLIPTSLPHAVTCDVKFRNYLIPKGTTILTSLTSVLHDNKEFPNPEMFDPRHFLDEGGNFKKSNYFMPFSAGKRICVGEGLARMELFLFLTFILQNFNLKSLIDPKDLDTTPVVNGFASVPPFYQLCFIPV
# Sequence of Cytochrome P450 2D6 (Homo sapiens) (P10635 whole entry, looked up): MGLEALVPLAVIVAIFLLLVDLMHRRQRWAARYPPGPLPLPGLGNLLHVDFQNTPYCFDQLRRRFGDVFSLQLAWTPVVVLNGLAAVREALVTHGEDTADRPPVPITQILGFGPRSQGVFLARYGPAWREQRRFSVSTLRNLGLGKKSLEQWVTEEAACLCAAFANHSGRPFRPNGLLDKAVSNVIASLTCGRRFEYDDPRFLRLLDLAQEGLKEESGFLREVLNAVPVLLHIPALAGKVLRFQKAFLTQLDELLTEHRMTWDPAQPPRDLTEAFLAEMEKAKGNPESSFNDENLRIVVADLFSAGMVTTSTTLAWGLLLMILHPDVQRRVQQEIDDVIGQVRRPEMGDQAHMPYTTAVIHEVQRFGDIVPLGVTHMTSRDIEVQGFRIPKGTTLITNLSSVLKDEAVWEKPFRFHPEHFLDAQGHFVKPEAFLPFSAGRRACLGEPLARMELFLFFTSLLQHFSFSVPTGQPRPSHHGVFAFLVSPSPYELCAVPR
smiles,measurement,setting,value
CCCCS(=N)(=O)CCC(N)C(=O)O (stereo not drawn),outcome,[1],inactive
same,Potency,[2],inactive
same,Potency,[3],inactive
Oc1c(Cl)cc(Cl)c2cccnc12,Potency,[2],inactive
same,Potency,[3],inactive
Cc1cccc(N(C)C(=S)Oc2ccc3ccccc3c2)c1,outcome,[1],inactive
same,Potency,[2],inactive
same,Potency,[3],inactive
Nc1ccc(S(=O)(=O)Nc2ccccn2)cc1,outcome,[4],inactive
same,Potency,[2],inactive
same,Potency,[3],inactive
CCCCOc1ccc(CC(=O)NO)cc1,outcome,[4],inactive
same,Potency,[2],inactive
same,Potency,[3],inactive
CCCc1cc(C(N)=S)ccn1,Potency,[2],inactive
same,Potency,[3],inactive
CC(C)(Sc1cc(C(C)(C)C)c(O)c(C(C)(C)C)c1)Sc1cc(C(C)(C)C)c(O)c(C(C)(C)C)c1,Potency,[2],inactive
same,Potency,[3],inactive
CCCCCCNC(=O)n1cc(F)c(=O)[nH]c1=O,Potency,[2],inactive
same,Potency,[3],inactive
NS(=O)(=O)c1cc2c(cc1Cl)NC(C(Cl)Cl)NS2(=O)=O (stereo not drawn),outcome,[4],inactive
same,Potency,[2],inactive
same,Potency,[3],inactive
COc1ccccc1OCC(O)COC(N)=O (stereo not drawn),outcome,[4],inactive
same,Potency,[2],inactive
same,Potency,[3],inactive
COc1ccc(C(=O)CC(=O)c2ccc(C(C)(C)C)cc2)cc1,outcome,[4],inactive
same,Potency,[2],inactive
same,Potency,[3],inactive
COC(=O)Nc1nc2ccc(Sc3ccccc3)cc2[nH]1,outcome,[4],inactive
same,Potency,[2],inactive
same,Potency,[3],inactive
Nc1nc(=S)c2[nH]cnc2[nH]1,outcome,[4],inactive
same,Potency,[2],31.6 µM (active)
same,Potency,[3],5.01 µM (active)
CN1CCCC(n2nc(Cc3ccc(Cl)cc3)c3ccccc3c2=O)CC1 (stereo not drawn),Potency,[2],inactive
same,Potency,[3],inactive
COC(=O)Nc1nc2ccc(S(=O)c3ccccc3)cc2[nH]1 (stereo not drawn),Potency,[2],inactive
same,Potency,[3],inactive
CCn1cc(C(=O)O)c(=O)c2cc(F)c(N3CCNCC3)cc21,Potency,[2],inactive
same,Potency,[3],inactive
COc1c(N2CCNC(C)C2)c(F)cc2c(=O)c(C(=O)O)cn(C3CC3)c12 (stereo not drawn),outcome,[4],inactive
same,Potency,[2],inactive
same,Potency,[3],inactive
NCCCC(O)(P(=O)(O)O)P(=O)(O)O,Potency,[2],inactive
same,Potency,[3],inactive
CN(C)CCc1c[nH]c2ccc(CS(=O)(=O)N3CCCC3)cc12,outcome,[4],inactive
same,Potency,[2],inactive
same,Potency,[3],inactive
C1CCC(C(CC2CCCCN2)C2CCCCC2)CC1 (stereo not drawn),outcome,[1],inactive
same,Potency,[2],inactive
same,Potency,[3],inactive
O=S(=O)(O)CCS,outcome,[4],inactive
same,Potency,[2],inactive
same,Potency,[3],inactive
CC1=CC(=O)c2ccccc2C1=O,outcome,[1],inactive
same,Potency,[5],7.94 µM (active)
same,Potency,[6],2.51 µM (active)
same,Potency,[2],inactive
same,Potency,[3],inactive
NC(=O)N1c2ccccc2CC(=O)c2ccccc21,Potency,[2],inactive
same,Potency,[3],inactive
S=P(N1CC1)(N1CC1)N1CC1,Potency,[3],inactive
CN(CCOc1ccc(CC2SC(=O)NC2=O)cc1)c1ccccn1 (stereo not drawn),Potency,[2],inactive
same,Potency,[3],inactive
CNNCc1ccc(C(=O)NC(C)C)cc1,activation,[7],9.99%
CN(Cc1cc(Br)cc(Br)c1N)C1CCCCC1,Potency,[2],inactive
same,Potency,[3],inactive
COc1cc([C@@H]2c3cc4c(cc3[C@H](O)[C@H]3COC(=O)[C@H]23)OCO4)cc(OC)c1OC,outcome,[1],inactive
CCCOc1ccc(C(=O)OCCN(CC)CC)cc1N,Potency,[6],inactive
Nc1nc(N)c2nc(CNc3ccc(C(=O)NC(CCC(=O)O)C(=O)O)cc3)cnc2n1 (stereo not drawn),outcome,[4],inactive
same,Potency,[2],inactive
same,Potency,[3],inactive
OC(Cn1cncn1)(Cn1cncn1)c1ccc(F)cc1F,Potency,[2],inactive
same,Potency,[3],inactive
Cc1cccc(Nc2ccncc2S(=O)(=O)NC(=O)NC(C)C)c1,outcome,[1],inactive
same,Potency,[2],inactive
same,Potency,[3],inactive
COc1cc(NS(=O)(=O)c2ccc(N)cc2)nc(OC)n1,Potency,[2],inactive
same,Potency,[3],inactive
Cn1c(=O)c2c(ncn2CC(O)CO)n(C)c1=O (stereo not drawn),outcome,[4],inactive
same,Potency,[2],inactive
same,Potency,[3],inactive
